Experimental findings from PubChem BioAssay (Tox21) are described below.

A number with no mark means an inactive call. Calls follow the shape of the dose curve; as a rule, active = well fitted activation curve with a large enough effect in the repeat runs; inconclusive = weak or mixed curves; inactive = flat fitted curve, though single readings scatter. Inconclusive results are not listed.
% is scaled to controls: 0 for no effect and ±100 for the full control effect.

A short description of the first assay: A CellTox Green Cytotoxicity Assay to monitor cytotoxicity in HEK293 cells - 32 hour (AID 1224881). Also: nearly all actives have a fitted effect of over 40% in size. The conditions noted are these: CellTox Green fluorescence; series mostly up to 76.8 µM; cytotoxicity increase: at the top concentration. Put shortly: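 Each value comes from one timepoint of a single continuous run in which HEK293 cells with CellTox Green were exposed to compound for up to 40 h at 37 C, dye fluorescence rising with cell death.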
For the compound `O=c1oc2c(O)c(O)cc3c(=O)oc4c(O)c(O)cc1c4c23`, the cytotoxicity increase is 18.3% [at 15.8 µM].
Still for that read-out and setting: in the case of `Cc1nnc(SCC2=C(C(=O)O)N3C(=O)[C@@H](NC(=O)Cn4cnnn4)[C@H]3SC2)s1` it was -1.13% [at 35.3 µM].
The same measure, in the same setting: in the case of `Cc1cc(S(=O)(=O)O)c(N)cc1Cl` it was -0.642%; in that of `COc1cc(C)ccc1C(C)C`, 2.02%.
Still for that read-out and setting: for `Cc1ccsc1C(=CCCN1CCC[C@@H](C(=O)O)C1)c1sccc1C` the value was 4.15% [at 35.3 µM]; for `CNCCC(Oc1ccccc1OC)c1ccccc1` (configuration not stated), 1.89% [at 35.3 µM]; for `FC(F)(F)C(F)(F)C(F)(F)C(F)(F)C(F)(F)C(F)(F)C(F)(F)C(F)(F)Br`, -16.3% [at 35.3 µM].
With `CN(CC1(C)CCCO1)S(=O)(=O)c1ccc(Cl)c(S(N)(=O)=O)c1` (configuration not stated), the “cytotoxicity increase” value was 0.421% [at 35.3 µM].
Same read-out and setting: in the case of `O=CCCc1ccccc1` it was -3.67%; in that of `CN1C(=O)CC(c2ccccc2)C1=O` (configuration not stated), -12.6% [at 35.3 µM].
Same read-out and setting: in the case of `CCCN(CCC)C(=O)C(CCC(=O)O)NC(=O)c1ccccc1` (configuration not stated) it was -15.1% [at 35.3 µM]; in that of `CC(=O)Nc1ccc(C)c(Cl)c1`, 2.56%.
As to `FC(F)(F)C(Cl)(Cl)Cl`, the “cytotoxicity increase” value is -16.8%.
As to `N#Cc1ccc(C(c2ccc(C#N)cc2)n2cncn2)cc1`, the “cytotoxicity increase” value was -14.1% [at 35.3 µM].
Still for that read-out and setting: for `CCOc1ccc2nc(N)sc2c1` the value was 4.72%; for `CCCCCCC`, 10.3%.
Still for that read-out and setting: for `CCc1cc(Cl)c(OC)c(C(=O)NC[C@@H]2CCCN2CC)c1O` the value was 2.36% [at 35.3 µM].
As for `CC(C)O`, the “cytotoxicity increase” value is 9.95%.
For `CC(CNC1CCCCC1)OC(=O)c1ccccc1` (configuration not stated), the “cytotoxicity increase” value was -12.7% [at 35.3 µM].
On the same count and under the same terms, for `C1CSCCS1` the value was -1.69%; for `C[C@]12C(=O)OC(=O)[C@H]1[C@H]1C=C[C@@H]2C1`, 0.0041%.
Regarding `OCCN(CCO)CCN(CCO)CCO`, the “cytotoxicity increase” value is -1.84%.
Regarding `CC(C)NCC(O)COc1ccc(CCOCC2CC2)cc1` (configuration not stated), the “cytotoxicity increase” value was 1.97% [at 35.3 µM].
Same read-out and setting: in the case of `NC1=NCC2c3ccccc3Cc3ccccc3N12` (configuration not stated) it was -6.83% [at 35.3 µM]; in that of `CC(C)(CO)[C@@H](O)C(=O)NCCC(=O)O`, 6.46%; in that of `CC(C)CCCCCCc1ccc(OCCOCCO)cc1`, -11.7%.
Same read-out and setting: for `CC(=O)O[C@H]1CC[C@@]2(C)C(=CC[C@@H]3[C@@H]2CC[C@]2(C)C(C(C)=O)=CC[C@@H]32)C1` the value was 6.08% [at 35.3 µM].

A short description of another assay: A CellTox Green Cytotoxicity Assay to monitor cytotoxicity in HepG2 cells - 0 hour (AID 1224882). Also: nearly all actives have a fitted effect of over 35% in size. The conditions noted are these: CellTox Green fluorescence; series mostly up to 76.8 µM; cytotoxicity: at the top concentration. In a few lines:
(§1)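 Continuous culture of HepG2 cells with a membrane-impermeant DNA dye; rising fluorescence marks dead cells. Compound exposure lasted up to 40 h at 37 C, with reads every 8 h from 0 h.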
`O=c1oc2c(O)c(O)cc3c(=O)oc4c(O)c(O)cc1c4c23`: the cytotoxicity is -11.8% [at 15.8 µM].
Still for that read-out and setting: in the case of `Cc1cc(S(=O)(=O)O)c(N)cc1Cl` it was 3%; in that of `COc1cc(C)ccc1C(C)C`, 5.54%.
Still for that read-out and setting: for `Cc1ccsc1C(=CCCN1CCC[C@@H](C(=O)O)C1)c1sccc1C` the value was -12.2% [at 35.3 µM]; for `CNCCC(Oc1ccccc1OC)c1ccccc1` (configuration not stated), -0.569% [at 35.3 µM]; for `CCN(CC)C(=O)N(CC)CC`, 8.22%.
For `CN1C(=O)CC(c2ccccc2)C1=O` (configuration not stated), the “cytotoxicity” value was -10.6% [at 35.3 µM].
Consider `CC(=O)Nc1ccc(C)c(Cl)c1`, for which the “cytotoxicity” value is -3.02%.
For the compound `CCCCN1C[C@H](O)[C@@H](O)[C@H](O)[C@H]1CO`, the “cytotoxicity” value was 17.9% [at 35.3 µM].
Still for that read-out and setting: in the case of `CCC(=O)Nc1ccc(O)cc1` it was 1.03% [at 35.3 µM]; in that of `N#Cc1ccc(C(c2ccc(C#N)cc2)n2cncn2)cc1`, -3.93% [at 35.3 µM]; in that of `CCOc1ccc2nc(N)sc2c1`, 0.8%.
Consider `Cc1ccc([N+](=O)[O-])cc1Cl`, for which the “cytotoxicity” value was -5.64%.
Consider `CCc1cc(Cl)c(OC)c(C(=O)NC[C@@H]2CCCN2CC)c1O`, for which the “cytotoxicity” value was 1.8% [at 35.3 µM].
`CC(C)O`: the “cytotoxicity” value was 5.91%.
For the compound `CC(=O)OC1C2(C)CCC(C2)C1(C)C` (configuration not stated), the “cytotoxicity” value is -10.3%.
In the case of `COc1ccc(S(=O)(=O)Nc2nnc(CC(C)C)s2)cc1`, the “cytotoxicity” value is 0.119% [at 35.3 µM].
As for `NC/C=C/C(=O)O`, the “cytotoxicity” value is -8.43% [at 35.3 µM].
Turning to `C1CSCCS1`, the “cytotoxicity” value was 1.29%.
The same measure, in the same setting: in the case of `OCCN(CCO)CCN(CCO)CCO` it was 1.15%; in that of `O=S(=O)(O)C(F)(F)F`, 8.74%.
Still for that read-out and setting: for `CC(C)NCC(O)COc1ccc(CCOCC2CC2)cc1` (configuration not stated) the value was 4.92% [at 35.3 µM]; for `CCCCNC(=S)NCCCC`, -0.368%; for `CC(C)CCCCCCc1ccc(OCCOCCO)cc1`, 0.425%.
Same read-out and setting: for `CC(=O)O[C@H]1CC[C@@]2(C)C(=CC[C@@H]3[C@@H]2CC[C@]2(C)C(C(C)=O)=CC[C@@H]32)C1` the value was 3.6% [at 35.3 µM].

The nature of another assay: A CellTox Green Cytotoxicity Assay to monitor cytotoxicity in HepG2 cells - 32 hour (AID 1224883). Also: nearly all actives have a fitted effect of over 50% in size. The conditions noted are these: CellTox Green fluorescence; series mostly up to 76.8 µM; cytotoxicity increase: at the top concentration. Put shortly: as §1
As to `O=c1oc2c(O)c(O)cc3c(=O)oc4c(O)c(O)cc1c4c23`, the cytotoxicity increase is 19.5% [at 15.8 µM].
Still for that read-out and setting: in the case of `Cc1nnc(SCC2=C(C(=O)O)N3C(=O)[C@@H](NC(=O)Cn4cnnn4)[C@H]3SC2)s1` it was -0.0216% [at 35.3 µM]; in that of `Cc1cc(S(=O)(=O)O)c(N)cc1Cl`, 0.238%.
Same read-out and setting: in the case of `COc1cc(C)ccc1C(C)C` it was 8.13%; in that of `Cc1ccsc1C(=CCCN1CCC[C@@H](C(=O)O)C1)c1sccc1C`, -4.82% [at 35.3 µM].
Same read-out and setting: for `CNCCC(Oc1ccccc1OC)c1ccccc1` (configuration not stated) the value was -4.4% [at 35.3 µM].
For `FC(F)(F)C(F)(F)C(F)(F)C(F)(F)C(F)(F)C(F)(F)C(F)(F)C(F)(F)Br`, the “cytotoxicity increase” value is 2.34% [at 35.3 µM].
Same read-out and setting: in the case of `CCN(CC)C(=O)N(CC)CC` it was 10.2%; in that of `CN(CC1(C)CCCO1)S(=O)(=O)c1ccc(Cl)c(S(N)(=O)=O)c1` (configuration not stated), 4.27% [at 35.3 µM]; in that of `O=CCCc1ccccc1`, -7.13%.
As for `CC(=O)Nc1ccc(C)c(Cl)c1`, the “cytotoxicity increase” value was -10.2%.
On the same count and under the same terms, for `CCCCN1C[C@H](O)[C@@H](O)[C@H](O)[C@H]1CO` the value was -5.51% [at 35.3 µM]; for `Cc1cccc(C)c1NC(=O)CN1CCCCCC1`, 1.71% [at 35.3 µM].
Consider `CCC(=O)Nc1ccc(O)cc1`, for which the “cytotoxicity increase” value was -7.54% [at 35.3 µM].
Regarding `N#Cc1ccc(C(c2ccc(C#N)cc2)n2cncn2)cc1`, the “cytotoxicity increase” value is -4.32% [at 35.3 µM].
Same read-out and setting: in the case of `CCOc1ccc2nc(N)sc2c1` it was 0.0744%; in that of `Cc1ccc([N+](=O)[O-])cc1Cl`, -4.74%.
Same read-out and setting: in the case of `CCCCCCC` it was 2.05%; in that of `CC(C)O`, -0.316%; in that of `CC(CNC1CCCCC1)OC(=O)c1ccccc1` (configuration not stated), -0.206% [at 35.3 µM].
As to `CC(=O)OC1C2(C)CCC(C2)C1(C)C` (configuration not stated), the “cytotoxicity increase” value was -15.4%.
For `NC/C=C/C(=O)O`, the “cytotoxicity increase” value is -9.04% [at 35.3 µM].
Same read-out and setting: for `C[C@]12C(=O)OC(=O)[C@H]1[C@H]1C=C[C@@H]2C1` the value was 2.56%; for `OCCN(CCO)CCN(CCO)CCO`, -6.15%; for `O=S(=O)(O)C(F)(F)F`, 3%.
`NC1=NCC2c3ccccc3Cc3ccccc3N12` (configuration not stated): the “cytotoxicity increase” value was 0.413% [at 35.3 µM].
On the same count and under the same terms, for `CC(C)(CO)[C@@H](O)C(=O)NCCC(=O)O` the value was -0.823%; for `CCCCNC(=S)NCCCC`, -16%.
On the same count and under the same terms, in the case of `CC(C)CCCCCCc1ccc(OCCOCCO)cc1` it was -8.22%; in that of `CC(=O)O[C@H]1CC[C@@]2(C)C(=CC[C@@H]3[C@@H]2CC[C@]2(C)C(C(C)=O)=CC[C@@H]32)C1`, 0.766% [at 35.3 µM].
